Results on one sequence are retold here after paper PMC7862700, “An all-to-all approach to the identification of sequence-specific readers for epigenetic DNA modifications on cytosine”.

Common to all, as to assay: DAPPL (digital affinity profiling via proximity ligation, sequencing); 10 mM Tris-HCl pH 7.5, 50 mM NaCl, 1 mM DTT, 4% glycerol, room temperature, 30 min; GST-TFs on glutathione beads, 16-mer random dsDNA library, 0.1% formaldehyde crosslink after washing; high values mean tight binding
For one test, the target named is T1, FEV (Homo sapiens, UniProt Q99581 1-238).
T1 sequence: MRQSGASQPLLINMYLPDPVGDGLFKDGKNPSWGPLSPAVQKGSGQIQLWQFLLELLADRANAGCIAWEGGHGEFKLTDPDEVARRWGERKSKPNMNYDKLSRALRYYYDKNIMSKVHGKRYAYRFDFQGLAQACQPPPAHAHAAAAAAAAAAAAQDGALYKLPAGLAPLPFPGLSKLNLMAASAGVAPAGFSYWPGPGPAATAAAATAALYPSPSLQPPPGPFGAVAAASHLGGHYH
The settings on record: protein: recombinant; tags: N-terminal GST; dsDNA, one strand shown. The method, boiled down:
(§1)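 Binding signal is given per hexamer as its read frequency for a factor divided by its frequency in the tag-only sample. GST-fused human transcription factors were expressed in yeast, captured on glutathione beads, barcoded with DNA and pooled with that sample, then incubated with 200 nmole of a 16-mer random double-stranded DNA library in Tris/NaCl/DTT/glycerol buffer for 30 min at room temperature. The pools were then washed, crosslinked, proximity-ligated, amplified by PCR and sequenced on an Illumina NextSeq500.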

The next test has as its target ETV5 (Homo sapiens, UniProt P41161 1-510). The settings on record: protein: recombinant; tags: N-terminal GST; dsDNA, one strand shown. The method, boiled down:
as §1

A further test concerns the target HSF1 (Homo sapiens, UniProt Q00613 1-529). The settings on record: protein: recombinant; tags: N-terminal GST; chain copies: 3; dsDNA, one strand shown. The method, boiled down: as §1
The target of another test is T2, SPIC (Homo sapiens, UniProt Q8N5J4 1-248).
T2 sequence: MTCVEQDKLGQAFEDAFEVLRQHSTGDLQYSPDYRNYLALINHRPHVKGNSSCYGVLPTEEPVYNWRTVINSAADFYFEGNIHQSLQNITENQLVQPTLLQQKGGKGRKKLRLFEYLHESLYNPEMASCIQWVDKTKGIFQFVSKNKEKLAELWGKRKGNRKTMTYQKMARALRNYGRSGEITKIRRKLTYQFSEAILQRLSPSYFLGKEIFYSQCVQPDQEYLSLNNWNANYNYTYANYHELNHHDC
As to conditions: protein: recombinant; tags: N-terminal GST; dsDNA, one strand shown. An outline of the steps: as §1

Another test deals with ELF4 (Homo sapiens, UniProt Q99607 1-663). As to conditions: protein: recombinant; tags: N-terminal GST; dsDNA, one strand shown. An outline of the steps:
as §1

A further test deals with T3, ELK4 (Homo sapiens, UniProt P28324-2 1-405).
T3 sequence: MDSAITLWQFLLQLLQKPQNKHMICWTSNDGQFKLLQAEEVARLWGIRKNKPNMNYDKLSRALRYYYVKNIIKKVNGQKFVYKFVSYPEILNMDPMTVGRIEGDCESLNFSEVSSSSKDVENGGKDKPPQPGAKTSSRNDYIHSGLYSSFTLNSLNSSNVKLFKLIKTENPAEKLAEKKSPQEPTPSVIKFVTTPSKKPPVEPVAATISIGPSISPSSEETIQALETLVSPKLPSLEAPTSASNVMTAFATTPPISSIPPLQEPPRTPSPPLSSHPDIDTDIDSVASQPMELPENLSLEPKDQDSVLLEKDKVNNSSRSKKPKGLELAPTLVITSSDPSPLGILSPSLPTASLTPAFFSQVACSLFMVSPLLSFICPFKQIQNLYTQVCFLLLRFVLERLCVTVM
The settings on record: protein: recombinant; tags: N-terminal GST; dsDNA, one strand shown. An outline of the steps:
as §1

A further test deals with T4, ETV2 (Homo sapiens, UniProt O00321 1-342).
T4 sequence: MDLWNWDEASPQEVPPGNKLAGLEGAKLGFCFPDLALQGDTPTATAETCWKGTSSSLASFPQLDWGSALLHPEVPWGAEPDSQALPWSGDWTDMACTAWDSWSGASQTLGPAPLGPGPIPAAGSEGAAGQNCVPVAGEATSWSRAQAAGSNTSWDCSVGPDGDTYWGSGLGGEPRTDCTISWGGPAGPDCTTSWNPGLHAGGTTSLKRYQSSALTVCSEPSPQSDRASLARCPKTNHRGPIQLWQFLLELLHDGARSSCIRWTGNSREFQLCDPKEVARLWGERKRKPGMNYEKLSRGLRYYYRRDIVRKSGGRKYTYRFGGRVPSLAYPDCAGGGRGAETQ
The settings on record: protein: recombinant; tags: N-terminal GST; dsDNA, one strand shown. The method, boiled down: as §1

The target in another test is T5, ELF3 (Homo sapiens, UniProt P78545 1-371).
T5 sequence: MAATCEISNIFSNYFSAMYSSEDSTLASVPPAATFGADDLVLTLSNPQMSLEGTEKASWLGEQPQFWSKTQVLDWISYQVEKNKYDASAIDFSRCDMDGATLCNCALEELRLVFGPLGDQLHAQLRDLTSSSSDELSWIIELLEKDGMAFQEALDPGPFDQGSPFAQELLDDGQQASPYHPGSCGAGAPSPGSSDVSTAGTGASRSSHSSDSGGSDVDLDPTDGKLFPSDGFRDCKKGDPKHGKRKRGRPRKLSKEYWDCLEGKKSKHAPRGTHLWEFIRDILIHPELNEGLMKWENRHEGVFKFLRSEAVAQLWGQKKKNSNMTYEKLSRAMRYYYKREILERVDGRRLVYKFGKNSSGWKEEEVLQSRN
As to conditions: protein: recombinant; tags: N-terminal GST; dsDNA, one strand shown. The method, boiled down:
as §1

For a further test, the target named is CRX (Homo sapiens, UniProt O43186 1-299). The settings on record: protein: recombinant; tags: N-terminal GST; dsDNA, one strand shown. An outline of the steps:
as §1

The next test has as its target ETV1 (Homo sapiens, UniProt P50549 1-477). As to conditions: protein: recombinant; tags: N-terminal GST; dsDNA, one strand shown. An outline of the steps: as §1
The target of a further test is T6, ERF (Homo sapiens, UniProt P50548 1-548).
T6 sequence: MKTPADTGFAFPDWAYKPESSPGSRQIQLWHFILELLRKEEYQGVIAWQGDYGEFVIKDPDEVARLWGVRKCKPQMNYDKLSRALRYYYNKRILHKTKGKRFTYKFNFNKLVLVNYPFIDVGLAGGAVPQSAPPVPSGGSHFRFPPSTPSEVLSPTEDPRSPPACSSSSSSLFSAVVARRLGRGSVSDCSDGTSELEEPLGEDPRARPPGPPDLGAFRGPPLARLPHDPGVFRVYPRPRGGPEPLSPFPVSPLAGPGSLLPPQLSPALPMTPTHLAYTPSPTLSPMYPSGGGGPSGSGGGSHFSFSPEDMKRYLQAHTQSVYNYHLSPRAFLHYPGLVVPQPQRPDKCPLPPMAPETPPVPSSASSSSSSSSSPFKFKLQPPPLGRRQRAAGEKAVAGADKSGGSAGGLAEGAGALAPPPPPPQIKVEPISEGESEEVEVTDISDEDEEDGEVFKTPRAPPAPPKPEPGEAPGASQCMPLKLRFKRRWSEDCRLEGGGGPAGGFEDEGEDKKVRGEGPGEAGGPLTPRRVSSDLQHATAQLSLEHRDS
The settings on record: protein: recombinant; tags: N-terminal GST; dsDNA, one strand shown. An outline of the steps:
as §1

Another test addresses T7, ETV3L (Homo sapiens, UniProt Q6ZN32 1-361).
T7 sequence: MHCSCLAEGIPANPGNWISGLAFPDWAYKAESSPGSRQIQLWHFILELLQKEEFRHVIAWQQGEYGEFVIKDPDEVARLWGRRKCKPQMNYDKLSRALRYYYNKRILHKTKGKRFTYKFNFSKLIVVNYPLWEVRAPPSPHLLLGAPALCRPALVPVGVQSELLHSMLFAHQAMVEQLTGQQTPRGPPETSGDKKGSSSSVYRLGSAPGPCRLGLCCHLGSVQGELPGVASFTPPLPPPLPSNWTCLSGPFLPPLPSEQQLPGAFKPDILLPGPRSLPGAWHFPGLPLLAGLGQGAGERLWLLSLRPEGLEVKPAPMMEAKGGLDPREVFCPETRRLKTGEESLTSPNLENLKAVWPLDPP
The settings on record: protein: recombinant; tags: N-terminal GST; dsDNA, one strand shown. An outline of the steps: as §1

The target in a further test is T8, ETS2 (Homo sapiens, UniProt P15036 1-469).
T8 sequence: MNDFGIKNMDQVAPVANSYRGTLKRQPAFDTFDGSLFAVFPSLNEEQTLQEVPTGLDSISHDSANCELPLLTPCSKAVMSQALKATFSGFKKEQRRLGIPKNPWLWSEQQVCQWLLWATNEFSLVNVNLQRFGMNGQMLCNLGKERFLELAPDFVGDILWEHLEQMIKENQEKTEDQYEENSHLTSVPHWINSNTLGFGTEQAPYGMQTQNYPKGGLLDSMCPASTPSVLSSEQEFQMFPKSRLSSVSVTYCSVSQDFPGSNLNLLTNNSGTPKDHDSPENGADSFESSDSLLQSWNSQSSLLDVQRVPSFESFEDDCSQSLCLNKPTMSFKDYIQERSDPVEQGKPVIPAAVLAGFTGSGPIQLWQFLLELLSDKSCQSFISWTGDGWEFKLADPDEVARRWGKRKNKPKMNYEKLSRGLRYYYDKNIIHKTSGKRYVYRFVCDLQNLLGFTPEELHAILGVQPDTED
The settings on record: protein: recombinant; tags: N-terminal GST; dsDNA, one strand shown. The method, boiled down: as §1

For a further test, the target named is T9, SPDEF (Homo sapiens, UniProt O95238 1-335).
T9 sequence: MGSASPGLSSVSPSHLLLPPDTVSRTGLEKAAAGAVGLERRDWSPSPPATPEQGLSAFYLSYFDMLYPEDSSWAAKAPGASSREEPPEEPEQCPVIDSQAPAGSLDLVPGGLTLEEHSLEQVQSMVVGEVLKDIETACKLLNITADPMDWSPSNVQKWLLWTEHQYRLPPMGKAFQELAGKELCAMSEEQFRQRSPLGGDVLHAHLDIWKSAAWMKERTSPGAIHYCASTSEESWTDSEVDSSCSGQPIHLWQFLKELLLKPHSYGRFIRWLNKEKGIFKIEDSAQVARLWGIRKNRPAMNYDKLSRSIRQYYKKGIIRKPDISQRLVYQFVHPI
The settings on record: protein: recombinant; tags: N-terminal GST; dsDNA, one strand shown. The method, boiled down: as §1

The next test concerns the target T10, ETV7 (Homo sapiens, UniProt Q9Y603 1-341).
T10 sequence: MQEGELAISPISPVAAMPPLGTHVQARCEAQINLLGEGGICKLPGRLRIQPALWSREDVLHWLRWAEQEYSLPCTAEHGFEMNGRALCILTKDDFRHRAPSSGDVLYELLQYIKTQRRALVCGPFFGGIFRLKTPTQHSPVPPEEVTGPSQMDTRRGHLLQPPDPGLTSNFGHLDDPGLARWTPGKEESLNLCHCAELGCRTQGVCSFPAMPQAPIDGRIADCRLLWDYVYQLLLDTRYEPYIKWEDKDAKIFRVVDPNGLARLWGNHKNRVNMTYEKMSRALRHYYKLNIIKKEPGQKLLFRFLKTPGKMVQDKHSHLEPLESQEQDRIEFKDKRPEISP
The settings on record: protein: recombinant; tags: N-terminal GST; dsDNA, one strand shown. The method, boiled down: as §1

The next test deals with T11, ELF5 (Homo sapiens, UniProt Q9UKW6-2 1-255).
T11 sequence: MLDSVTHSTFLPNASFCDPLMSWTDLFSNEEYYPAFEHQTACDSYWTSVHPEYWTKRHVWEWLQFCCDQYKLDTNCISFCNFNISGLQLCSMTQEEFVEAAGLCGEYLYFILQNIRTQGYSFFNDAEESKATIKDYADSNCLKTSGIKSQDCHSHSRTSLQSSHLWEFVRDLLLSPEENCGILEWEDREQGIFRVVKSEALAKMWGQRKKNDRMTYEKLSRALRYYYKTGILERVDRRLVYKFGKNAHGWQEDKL
The settings on record: protein: recombinant; tags: N-terminal GST; dsDNA, one strand shown. The method, boiled down:
as §1

A further test deals with T12, ETV3 (Homo sapiens, UniProt P41162-2 1-143).
T12 sequence: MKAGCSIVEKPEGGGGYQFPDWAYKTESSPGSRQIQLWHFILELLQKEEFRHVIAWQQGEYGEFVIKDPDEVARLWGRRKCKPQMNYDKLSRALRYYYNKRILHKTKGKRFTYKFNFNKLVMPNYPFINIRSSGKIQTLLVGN
The settings on record: protein: recombinant; tags: N-terminal GST; dsDNA, one strand shown. An outline of the steps: as §1

A further test addresses ETV6 (Homo sapiens, UniProt P41212 1-452). The settings on record: protein: recombinant; tags: N-terminal GST; dsDNA, one strand shown. The method, boiled down: as §1

ETV5, sequence (P41161 whole entry): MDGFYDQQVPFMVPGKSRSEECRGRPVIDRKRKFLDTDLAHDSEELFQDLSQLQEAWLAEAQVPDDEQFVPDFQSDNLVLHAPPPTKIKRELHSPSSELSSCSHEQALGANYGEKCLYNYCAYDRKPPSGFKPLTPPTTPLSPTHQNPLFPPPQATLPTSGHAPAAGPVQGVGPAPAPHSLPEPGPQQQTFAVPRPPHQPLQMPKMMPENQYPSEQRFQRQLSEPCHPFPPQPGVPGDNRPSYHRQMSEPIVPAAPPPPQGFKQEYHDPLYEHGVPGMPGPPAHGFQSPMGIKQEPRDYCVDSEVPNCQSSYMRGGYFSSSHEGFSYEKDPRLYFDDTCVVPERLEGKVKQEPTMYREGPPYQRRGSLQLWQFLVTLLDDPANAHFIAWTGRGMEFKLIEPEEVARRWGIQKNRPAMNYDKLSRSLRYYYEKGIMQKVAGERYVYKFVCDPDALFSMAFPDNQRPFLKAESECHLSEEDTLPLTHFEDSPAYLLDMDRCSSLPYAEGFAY
ELF4, sequence (Q99607 whole entry): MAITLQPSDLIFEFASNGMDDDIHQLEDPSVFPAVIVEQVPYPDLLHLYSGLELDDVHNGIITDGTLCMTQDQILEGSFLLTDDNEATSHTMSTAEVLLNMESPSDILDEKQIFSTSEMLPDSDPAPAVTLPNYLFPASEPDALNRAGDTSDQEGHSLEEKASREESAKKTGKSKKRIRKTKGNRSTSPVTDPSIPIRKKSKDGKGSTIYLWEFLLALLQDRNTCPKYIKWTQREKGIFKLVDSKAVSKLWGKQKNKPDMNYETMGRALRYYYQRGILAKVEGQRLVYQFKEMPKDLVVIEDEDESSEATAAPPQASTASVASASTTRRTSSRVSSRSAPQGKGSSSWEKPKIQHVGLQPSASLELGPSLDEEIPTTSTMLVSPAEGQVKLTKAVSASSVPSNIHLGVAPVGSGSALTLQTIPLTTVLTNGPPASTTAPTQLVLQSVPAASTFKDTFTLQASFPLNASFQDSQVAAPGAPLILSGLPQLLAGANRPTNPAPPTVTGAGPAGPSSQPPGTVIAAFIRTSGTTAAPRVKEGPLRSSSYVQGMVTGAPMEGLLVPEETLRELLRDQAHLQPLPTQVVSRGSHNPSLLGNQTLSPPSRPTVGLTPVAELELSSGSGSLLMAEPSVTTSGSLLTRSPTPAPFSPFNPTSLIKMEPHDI
ETV6, sequence (P41212 whole entry): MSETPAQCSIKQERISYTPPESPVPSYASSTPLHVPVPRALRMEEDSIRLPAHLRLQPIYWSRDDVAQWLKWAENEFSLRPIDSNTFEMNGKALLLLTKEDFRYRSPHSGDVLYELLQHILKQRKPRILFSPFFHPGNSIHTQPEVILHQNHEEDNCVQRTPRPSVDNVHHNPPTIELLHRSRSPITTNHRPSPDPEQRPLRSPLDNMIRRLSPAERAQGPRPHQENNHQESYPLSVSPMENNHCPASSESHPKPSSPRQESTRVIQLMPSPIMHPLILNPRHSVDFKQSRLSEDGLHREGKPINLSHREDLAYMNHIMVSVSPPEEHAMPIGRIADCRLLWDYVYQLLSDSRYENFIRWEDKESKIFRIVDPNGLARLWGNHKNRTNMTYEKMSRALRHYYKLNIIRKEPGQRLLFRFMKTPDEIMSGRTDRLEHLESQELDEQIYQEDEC
ETV1, sequence (P50549 whole entry): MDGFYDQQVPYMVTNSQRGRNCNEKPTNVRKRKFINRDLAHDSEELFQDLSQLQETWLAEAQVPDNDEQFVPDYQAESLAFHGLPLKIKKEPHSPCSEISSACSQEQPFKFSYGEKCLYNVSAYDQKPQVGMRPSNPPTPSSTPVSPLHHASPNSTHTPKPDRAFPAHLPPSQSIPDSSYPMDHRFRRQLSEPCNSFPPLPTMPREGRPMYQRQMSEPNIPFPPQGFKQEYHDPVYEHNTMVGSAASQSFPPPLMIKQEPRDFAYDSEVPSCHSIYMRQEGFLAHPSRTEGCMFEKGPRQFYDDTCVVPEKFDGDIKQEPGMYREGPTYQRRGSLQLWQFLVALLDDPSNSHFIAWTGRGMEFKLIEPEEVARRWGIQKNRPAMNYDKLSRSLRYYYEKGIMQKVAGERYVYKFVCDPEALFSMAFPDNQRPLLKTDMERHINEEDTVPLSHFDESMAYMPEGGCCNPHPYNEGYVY
HSF1, sequence (Q00613 whole entry): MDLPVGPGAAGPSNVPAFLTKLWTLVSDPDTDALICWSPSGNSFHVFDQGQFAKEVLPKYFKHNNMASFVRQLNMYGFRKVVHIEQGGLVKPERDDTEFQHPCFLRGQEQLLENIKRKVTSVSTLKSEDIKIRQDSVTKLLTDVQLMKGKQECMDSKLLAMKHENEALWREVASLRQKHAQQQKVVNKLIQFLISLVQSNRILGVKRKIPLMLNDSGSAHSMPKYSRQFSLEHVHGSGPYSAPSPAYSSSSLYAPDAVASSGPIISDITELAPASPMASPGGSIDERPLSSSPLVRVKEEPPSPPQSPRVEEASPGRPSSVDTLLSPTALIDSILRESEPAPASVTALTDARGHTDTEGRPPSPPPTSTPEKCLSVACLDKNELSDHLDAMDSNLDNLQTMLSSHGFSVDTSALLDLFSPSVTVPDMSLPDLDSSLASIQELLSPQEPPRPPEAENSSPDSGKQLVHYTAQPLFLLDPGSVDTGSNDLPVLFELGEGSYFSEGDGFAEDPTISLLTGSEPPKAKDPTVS
CRX, sequence (O43186 whole entry): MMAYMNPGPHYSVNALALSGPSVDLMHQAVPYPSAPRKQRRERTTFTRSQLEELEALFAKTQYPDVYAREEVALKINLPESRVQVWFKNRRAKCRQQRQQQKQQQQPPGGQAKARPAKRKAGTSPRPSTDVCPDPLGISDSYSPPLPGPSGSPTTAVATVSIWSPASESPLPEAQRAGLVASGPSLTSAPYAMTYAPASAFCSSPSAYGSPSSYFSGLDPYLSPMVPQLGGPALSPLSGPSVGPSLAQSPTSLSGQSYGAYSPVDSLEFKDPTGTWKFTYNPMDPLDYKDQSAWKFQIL

On to CTGTTA, for which the binding signal in the test with FEV is 1.25 fold enrichment (6-mer frequency, TF over GST control); in the test with ETV5, 1.2 fold enrichment (6-mer frequency, TF over GST control); in the test with HSF1, 1.16 fold enrichment (6-mer frequency, TF over GST control); in the test with SPIC, 1.28 fold enrichment (6-mer frequency, TF over GST control); with ELF4, 1.37 fold enrichment (6-mer frequency, TF over GST control); with ELK4, 1.4 fold enrichment (6-mer frequency, TF over GST control). In addition, the binding signal in the test with ETV2 is 1.35 fold enrichment (6-mer frequency, TF over GST control); with ELF3 it was 1.32 fold enrichment (6-mer frequency, TF over GST control); in the test with CRX, 1.16 fold enrichment (6-mer frequency, TF over GST control); with ETV1 it was 1.23 fold enrichment (6-mer frequency, TF over GST control); with ERF it was 1.28 fold enrichment (6-mer frequency, TF over GST control); in the test with ETV3L, 1.23 fold enrichment (6-mer frequency, TF over GST control). In addition, the binding signal is 1.26 fold enrichment (6-mer frequency, TF over GST control) with ETS2; 1.32 fold enrichment (6-mer frequency, TF over GST control) with SPDEF; 1.12 fold enrichment (6-mer frequency, TF over GST control) with ETV7; 1.37 fold enrichment (6-mer frequency, TF over GST control) with ELF5; 1.31 fold enrichment (6-mer frequency, TF over GST control) in the test with ETV3; 1.26 fold enrichment (6-mer frequency, TF over GST control) with ETV6.
